Measurements as given in ChEMBL document CHEMBL4513216, “Probing the Open Global Health Chemical Diversity Library for Multistage-Active Starting Points for Next-Generation Antimalarials” (ACS Infect Dis, 2020).
The campaign covered roughly 69,000 compounds. About 8,600 (12%) showed an effect of 50% or more. The list comes from a sample in which strong results are over-represented; it also holds similar structures and randomly drawn compounds.

The compounds below were run on Plasmodium berghei (assay: Screen against P. berghei liver stage (PbLuc), transformed with Luciferase, at 10uM). Details: tested at 10 uM.
Type: functional, HepG2
`Cc1nc(C(=O)N2CCN(S(C)(=O)=O)CC2)c(-c2ccccc2Cl)s1` showed an INHIBITION of 23%. In the case of `O=S(=O)(Cc1ccccc1Cl)CC(O)CO` (stereo unspecified), the INHIBITION is reported as 27%. For `COC(C)(C)CNC(=O)N1CCC(n2ccc(C(F)(F)F)n2)CC1`, the INHIBITION was 33.7%. `Cc1csc2ncnc(N3CCC(Cn4cc(C(C)(C)N)nn4)CC3)c12` showed an INHIBITION of 84.2%. With `COCCN(CCOC)C(=O)c1cnn(C)c1C` the INHIBITION was 90.7%. Work on `CC(=O)N(Cc1ncc(C)o1)C1CCN(CCc2ccncc2)C1` (stereo unspecified) yielded an INHIBITION of 12.7%. `CN(C)CCOC1CC2(CCN(c3cnccn3)CC2)c2ccccc21` (stereo unspecified) was tested, and the INHIBITION was 31.9%. In the case of `Fc1cnc(N2CCO[C@H]3CN(CC4CCC4)C[C@H]32)nc1`, the INHIBITION is reported as 12.2%. `Cc1cnc(N2CCC3(CCCCN3C)C2)nc1` (stereo unspecified) was tested, and the INHIBITION was -38.1%. In the case of `CC1CCCCN1Cc1ccc(-c2ccccc2C(=O)O)cc1` (stereo unspecified), the INHIBITION is reported as 25.3%. With `CN(C)c1cccc(CNC(=O)Nc2cc(C#N)ccc2Cl)n1` the INHIBITION was 15.8%. In the case of `Cc1nc(NS(=O)(=O)c2cc(C)c(Br)cc2C)no1`, the INHIBITION is reported as 49.4%. Compound `CC(NC(=O)NCc1ccccc1)(C(=O)O)c1ccco1` (stereo unspecified) has an INHIBITION of 58%. Compound `Cc1cc(C)n(CC2CN(Cc3cnc(C)s3)CCO2)n1` (stereo unspecified) has an INHIBITION of 28.8%. Compound `CCN1CCCC1CN(Cc1ccoc1)CC1CCN(CCOC)CC1` (stereo unspecified) has an INHIBITION of 53.7%. `CCc1nnc(Nc2cccc(C3CCN(CC4CC4)CC3)n2)s1` gave an INHIBITION of 14.7%. For `COc1cc(N2CC[C@@H]3OCCN(C)[C@H]3CC2)ncn1`, the INHIBITION was 39.4%. For `COc1ccnc(N2CCN(C(=O)COCC(F)(F)F)CC2)n1`, the INHIBITION was -2.725%. Compound `NC(=O)CN1CCC(C(=O)NCCn2cc(Cl)cn2)CC1` has an INHIBITION of 61%. `CCC(NC(=O)COC)c1ccccc1OCC(=O)N1CCCC1` (stereo unspecified) gave an INHIBITION of -4.65%. In the case of `Cn1cnc2c1CCN(Cc1csc(-c3ccc(F)cc3)n1)C2`, the INHIBITION is reported as -2.522%. `O=C(c1cc[nH]n1)N(Cc1ccc(F)cc1)CC1CC1` showed an INHIBITION of -24%. Compound `Cc1cc2nc(SCC(=O)N3CCCC3)n(C(C)C)c(=O)c2[nH]1` has an INHIBITION of -19.7%. Work on `O=C(O)c1ccc(Cc2cccc(F)c2)nc1` yielded an INHIBITION of 3.48%. `Cc1ccn(-c2ccccc2NCc2ccccn2)n1` was tested, and the INHIBITION was 2.37%. With `CCN(CC(=O)N(C)C)C(=O)c1nc(C)n(-c2ccccc2Cl)n1` the INHIBITION was -28.7%. `O=C(O)c1ccnc(SCc2ccccc2)c1` showed an INHIBITION of 13.5%. For `O=C1COC2(CCN(Cc3cccs3)CC2)CN1c1ccccc1`, the INHIBITION was 26.8%. `CC(NC(=O)c1cc(-c2cccc(Cl)c2)no1)C(=O)N1CCCC1` (stereo unspecified) was tested, and the INHIBITION was 86.9%. Work on `Cc1cccc(C(=O)N2CCN(CCOC(C)C)CC2)n1` yielded an INHIBITION of -49.3%. Work on `Cc1nc(CN2CCCC23CCN(c2nc4ccccc4s2)CC3)co1` yielded an INHIBITION of 14.1%. `Cc1c(C)n(CC(O)CN2CCC(C)CC2)c2c(Cl)cccc12` (stereo unspecified) showed an INHIBITION of 37.3%. With `CCc1cc(N2CCC(N3CCSCC3)CC2)n2nccc2n1` the INHIBITION was 35%. Compound `CN(Cc1ccccc1)C(=O)CS(=O)(=O)Cc1ccc(Cl)c(Cl)c1` has an INHIBITION of -35.7%. `Cc1cc(CN2CCN(c3nn4cc(C)nc4s3)CC2)on1` showed an INHIBITION of 37%. For `Cc1cnc(C(=O)NCc2cccnc2OC(C)C)cn1`, the INHIBITION was 33.7%. Compound `Cc1nccn1-c1cncc(C2CCCN2Cc2ccccc2)n1` (stereo unspecified) has an INHIBITION of 36.7%. For `COc1ccccc1N1CC(NC(=O)Cn2cc(C(C)C)nn2)CC1=O` (stereo unspecified), the INHIBITION was -14.2%. `Cn1nccc1-c1ncc2c(c1C(=O)O)CCN(Cc1ccccc1)C2` was tested, and the INHIBITION was 58.7%. `CC(C)c1nnc2n1CCN(C(=O)c1ccc(N(C)C)nn1)C2` showed an INHIBITION of 4.71%. `COc1ccc(CN2CCn3cncc3C2)cc1Cn1cncn1` showed an INHIBITION of 16.1%. `CCN1CCCC12CCN(Cc1cccnc1OC)CC2` gave an INHIBITION of 42.3%. With `CCNC(=O)N(C)C(c1cccnc1)C(C)C` (stereo unspecified) the INHIBITION was 63.5%. `Cc1nc(Nc2ccccn2)cc(N2CCN(S(C)(=O)=O)CC2)n1` gave an INHIBITION of 53.2%. In the case of `CN(C)CC1CN(Cc2coc(-c3ccccc3)n2)CCO1` (stereo unspecified), the INHIBITION is reported as -3.2%. `CCNc1nc2c(s1)C(=O)CN(C(=O)NCCc1ccccc1)C2` showed an INHIBITION of 24.4%. In the case of `CCc1ccc(-c2cn3c(C(=O)N[C@H](C(N)=O)[C@@H](C)O)csc3n2)cc1`, the INHIBITION is reported as -171%. `CCc1nc(C2CCCN2CC(=O)NCCOc2ccccc2)no1` (stereo unspecified) was tested, and the INHIBITION was -2.95%. `CCc1nc(CNc2cc(C)nc(-c3cccnc3)n2)cs1` gave an INHIBITION of 54.9%. `CC(=O)NCc1nnc2n1CCN(c1nc(C)nc3sccc13)CC2` showed an INHIBITION of 55%. In the case of `Cc1ccc(-c2noc(CN3CCC(c4ccn[nH]4)CC3)n2)cc1`, the INHIBITION is reported as 12.8%. Work on `Cc1ccc(NC2CCN(C(=O)CCCc3cccs3)CC2)nn1` yielded an INHIBITION of -3.7%. Compound `c1ccc2cc(OCCCN3CCn4c(nnc4C4CC4)C3)ccc2c1` has an INHIBITION of 35.9%. `Fc1cccc(-n2ccc(CN3CCCC3Cn3cncn3)n2)c1` (stereo unspecified) showed an INHIBITION of -19.4%. In the case of `Cc1cccc(NC(=O)C2CCCN2C(=O)c2ccco2)c1C` (stereo unspecified), the INHIBITION is reported as 72.5%. `CC(c1nc(C2CC2)no1)N(C)Cc1ccc(C#N)cc1` (stereo unspecified) showed an INHIBITION of -4.4%. `Cc1ccc(N2CCCc3sc(C(=O)NCCC#N)nc32)nn1` was tested, and the INHIBITION was 35.8%. `CC(C)c1nc(S(=O)(=O)N(C)c2cc(F)ccc2F)c[nH]1` gave an INHIBITION of 23.3%. `CC(C)c1nc(C2CCCN(C(=O)CCCn3cccn3)C2)no1` (stereo unspecified) showed an INHIBITION of -29.8%. For `COc1ccc2nnc(CCCC(=O)NCc3ccccc3)n2n1`, the INHIBITION was 44.4%. For `COCC1(CNC(=O)Nc2cc(F)ccc2OC)CCCC1`, the INHIBITION was 51.4%. With `CN(C)C(=O)c1cnc2n1CCN(Cc1cccc(C#N)c1)C2` the INHIBITION was 33.4%. Work on `Cc1nc(CN2C(=O)COC3(CCN(C(N)=O)CC3)C2C)cs1` (stereo unspecified) yielded an INHIBITION of -10.3%. `COc1ccc(C(=O)N2C[C@@H](O)[C@H](NCc3cnc(C)cn3)C2)cc1` showed an INHIBITION of 35.15%. `Cc1cnn(C2CN(Cc3nc(-c4ccccn4)no3)C2)c1` was tested, and the INHIBITION was 51.1%. Work on `Cc1cc(Nc2nc(C)cc(C)n2)cc(C2CCCN2)n1` (stereo unspecified) yielded an INHIBITION of 49.2%. For `O=S(=O)(c1cnccc1N1CCN(CCO)CC1)N1CCCCC1`, the INHIBITION was 8.38%. For `CCc1nc(C2CCCN(C(=O)c3cc(C(C)C)[nH]n3)C2)no1` (stereo unspecified), the INHIBITION was 21.6%. Work on `CN(C)c1ncccc1CNS(=O)(=O)c1cc(F)ccc1F` yielded an INHIBITION of -27.8%. In the case of `COc1ccc(S(=O)(=O)N[C@H]2CN(C(C)=O)C[C@@H]2C(C)C)cc1F`, the INHIBITION is reported as 17.7%. With `CN(C)CCO[C@H]1CN(Cc2ccoc2)[C@@H]2COC[C@H]12` the INHIBITION was 3.25%. Compound `Cc1cc(C)n(CCCNC(=O)NCc2c(C)cc(C)[nH]c2=O)n1` has an INHIBITION of 38.9%. Compound `O=C(C1CCCCN1Cc1nccn1CC(F)(F)F)N1CCCC1` (stereo unspecified) has an INHIBITION of 58.9%. For `CC(=O)NC(C)C1=CCCN(Cc2ccc(C(=O)O)cc2)C1` (stereo unspecified), the INHIBITION was 37.2%. Work on `CC(=O)N1CCC(Cc2cnc(C(=O)N3CCCC3)cn2)C1` (stereo unspecified) yielded an INHIBITION of 7.52%. Work on `CN1CCCC1CCNC(=O)Nc1ccccc1` (stereo unspecified) yielded an INHIBITION of 27.3%. `O=C(CC1CCCC1)N1CCn2cc(Cn3cccn3)nc2C1` was tested, and the INHIBITION was 31.1%. Compound `CCOc1ccc(-n2nnc(C(=O)O)c2-c2ccncc2)cc1` has an INHIBITION of 15%. In the case of `O=C(NCCc1cccs1)[C@]12COC[C@H]1CN(C1CCOCC1)C2`, the INHIBITION is reported as 61.1%. `Cc1noc(C)c1CN(C)Cc1csc(-c2ncccn2)n1` was tested, and the INHIBITION was 62.8%. `Cc1cccc(CO[C@H]2CO[C@@]3(CCN(S(=O)(=O)N(C)C)C3)C2)n1` showed an INHIBITION of 55.5%.
